In PubChem BioAssay (NCATS) one finds Potency and activity (max response) data, which are given here for 23 molecules.

Each structure is given as a SMILES string. Several values for one entry are separate records, joined by “and”; a condition that tells them apart may be missing. Identical values can stand only once. Inconclusive results are not listed. Unmarked numbers belong to inactive results. Activity calls are given as the source filed them. Calls follow the shape of the dose curve; as a rule, active = well fitted curve in the direction sought with a large enough effect; inconclusive = small, poorly fitted or top-dose-only effect, or another doubt; inactive = no such curve, though single readings can be large; an effect the other way counts as inactive or inconclusive.

Assay [1] can be described thus: Viability qHTS for spleen associated tyrosine kinase inhibitor (SYKi) naive MV4-11 cells (AID 1963823). Also: nearly all actives have a fitted effect of over 40% in size. The procedure, abridged:
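Cells: MV4-11, SYK inhibitor naive, 500 per well. Treatment: library compounds, 72 hr, 37 C, 5% CO2. Read-out: CellTiter-Glo luminescence after 10 min RT.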
In general terms: Quantitative high-throughput screening tests each substance at several concentrations.

A short description of assay [2]: Viability qHTS for spleen associated tyrosine kinase inhibitor (SYKi) drug resistant MV4-11 cells (AID 1963824). Also: nearly all actives have a fitted effect of over 35% in size. The procedure, abridged:
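CellTiter-Glo luminescence, read 10 min after reagent addition, reports viability after a 72 hr compound exposure. Cells are an MV4-11 line made resistant to SYK inhibition, seeded at 500 per well onto compound-containing plates.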

A short description of assay [3]: Cellular viability qHTS for adrenocortical cancer (ACC) cell line SW-13 (AID 1963989). Also: nearly all actives have a fitted effect of over 65% in size.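 As to activity (max response): cells grown in serum-free medium with ITS supplement; % is scaled to controls: 0 for no effect and ±100 for the full control effect.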 The note with it: SW-13 ACC cells viability, CellTiter-Glo, 48 h; activity (max response): stronger effect = lower value. The procedure, abridged: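 Compound titrations (up to 46 uM final, in DMSO) were applied to SW-13 cells for 48 h at 37C/5% CO2. Reading used CellTiter-Glo after 20 min at room temperature; fitted curves yielded IC50 and efficacy.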

Assay [4] can be described thus: Cellular viability qHTS for adrenocortical cancer (ACC) cell line NCI-H295R (AID 1963990). Also: nearly all actives have a fitted effect of over 60% in size. The procedure, abridged: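 Readout: CellTiter-Glo luminescence, 20 min RT. Exposure: 48 h, 37C/5% CO2. Cells: NCI-H295R, ITS-DMEM serum-free. Range: up to 46 uM. Analysis: 4PL fit, IC50 plus efficacy.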
Potency is read from the fitted curve at half-maximal effect.

On to `CN1CCC[C@@H]1c1cccnc1`, for which the Potency result in assay [1], in assay [2] and in assay [4] was “inactive” each time. For the same molecule, in assay [3], the activity (max response) is -8.92%.

As to `CC1(C)CO[C@@H](CC(=O)O)CN1`, the Potency entry in assay [1], in assay [2] and in assay [4] was “inactive” throughout. Also, in assay [3], the activity (max response) was 8.37%.

As for `CCC(Cc1c(I)cc(I)c(N)c1I)C(=O)O` (configuration not stated), the Potency entry in assay [1], in assay [2] and in assay [4] was “inactive” each time. In assay [3], the activity (max response) was 1.75%.

As to `O=C(O)C(S)C(S)C(=O)O` (configuration not stated), the Potency entry in assay [1], in assay [2] and in assay [4] was “inactive” throughout. Moreover, the activity (max response) in assay [3] was 13.2%.

In the case of `O=C(/C=C/c1cccc(S(=O)(=O)Nc2ccccc2)c1)NO`, the Potency was 563 nM (active) and 417 nM (active) in assay [1]; 282 nM (active) and 332 nM (active) in assay [2]; 3550 nM (active) in assay [3]; 2510 nM (active) in assay [4].

Regarding `COc1cc(OC)c2c(=O)[nH]c(-c3cc(C)c(OCCO)c(C)c3)nc2c1`, the Potency in assay [1] was 14.6 µM (active); in assay [2] it was 13 µM (active) and 9.34 µM (active). Further, the activity (max response) in assay [3] is -6.15%. Further, the Potency result in assay [4] was “inactive”.

Take `Cc1[nH]nc2ncc(C(=O)N3CCC[C@H]3c3ccc(Cl)cc3)cc12`: the values for the Potency in assay [1] and in assay [2] were 5.25 µM (active) and 2.95 µM (active), respectively. For the same molecule, the activity (max response) in assay [3] was -6.61%. The Potency result in assay [4] was “inactive”.

On to `CCN(CC)CCOC(=O)C(c1ccccc1)C1CCCCC1` (configuration not stated), for which the Potency result in assay [1], in assay [2] and in assay [4] was “inactive” throughout. Also, in assay [3], the activity (max response) was 12.1%.

For the molecule `CC(C)NCC(O)COc1cccc2[nH]ccc12` (configuration not stated), the Potency result in assay [1], in assay [2] and in assay [4] was “inactive” throughout. Moreover, in assay [3], the activity (max response) is -13.8%.

On to `CNCc1ccccc1`, for which the Potency result in assay [1], in assay [2] and in assay [4] was “inactive” each time. Also, the activity (max response) in assay [3] was 8.2%.

Consider `NC(CC1c2ccccc2Oc2ccccc21)(C(=O)O)C1CC1C(=O)O` (configuration not stated), for which the Potency entry in assay [1], in assay [2] and in assay [4] was “inactive” in each case. For the same molecule, in assay [3], the activity (max response) is 1.03%.

Take `Nc1ccc(S(=O)(=O)Nc2cnc3ccccc3n2)cc1`: the Potency entry in assay [1], in assay [2] and in assay [4] was “inactive” in each case. In addition, the activity (max response) in assay [3] is 8.58%.

For `CCCCOC(=O)c1ccc(O)cc1`, the Potency result in assay [1], in assay [2] and in assay [4] was “inactive” throughout. Further, the activity (max response) in assay [3] is -18.3%.

For `CCCN1CCCC[C@H]1C(=O)Nc1c(C)cccc1C`, the Potency result in assay [1], in assay [2] and in assay [4] was “inactive” in each case. Besides, the activity (max response) in assay [3] is 4.43%.

Consider `COc1cc2c(cc1O)CCN[C@]21CS[C@@H]2c3c(OC(C)=O)c(C)c4c(c3[C@H](COC1=O)N1[C@@H]2[C@H]2c3c(cc(C)c(OC)c3O)C[C@@H]([C@@H]1O)N2C)OCO4`, for which the Potency was 0.0014 µM (active) in assay [1], 0.0015 µM (active) in assay [2], 3.8 nM (active) in assay [3] and 9.4 nM (active) in assay [4].

Turning to `CC(C)(C)C1CCC(CC2=C(O)c3ccccc3C(=O)C2=O)CC1` (configuration not stated), the Potency entry in assay [1], in assay [2] and in assay [4] was “inactive” throughout. Moreover, the activity (max response) in assay [3] is 12.3%.

With `Cc1ccc([N+](=O)[O-])cc1S(=O)(=O)N(C)/N=C/c1cnc2ccc(Br)cn12`, the Potency was 16.4 nM (active) and 26.3 nM (active) in assay [1]; 16.4 nM (active) and 46.8 nM (active) in assay [2]; 282 nM (active) in assay [3]; 282 nM (active) in assay [4].

Take `NS(=O)(=O)c1cc2c(cc1Cl)NC(C1CC3C=CC1C3)NS2(=O)=O` (configuration not stated): the Potency result in assay [1], in assay [2] and in assay [4] was “inactive” each time. The activity (max response) in assay [3] is -7.72%.

Take `CO[C@@H]1[C@@H](OC)[C@H](C)[C@@](O)(CC(=O)O)O[C@H]1[C@H](C)[C@H]1O[C@@]2(CC[C@@](C)([C@H]3CC[C@@](C)([C@@H]4O[C@@H]([C@H]5O[C@](C)(O)[C@H](C)C[C@@H]5C)C[C@@H]4OC4C[C@H](OC)[C@@H](OC)[C@H](C)O4)O3)O2)C[C@H](O)[C@H]1C` (some centres not stated): the Potency in assay [1] is 0.376 µM (active); in assay [2], 0.596 µM (active); in assay [3], 1460 nM (active); in assay [4] it was 1160 nM (active).

As for `CCC[C@@H]1C[C@@H](C(=O)N[C@@H]([C@H]2O[C@H](SC)[C@H](O)[C@@H](O)[C@H]2O)[C@H](C)Cl)N(C)C1`, the Potency entry in assay [1], in assay [2] and in assay [4] was “inactive” each time. Moreover, in assay [3], the activity (max response) is 5.6%.

As to `CCNC(=O)Nc1ncc(-c2cc(-c3c(C)cc(OC)cc3C)nc(-c3cnccn3)n2)s1`, the Potency result in assay [1], in assay [2] and in assay [4] was “inactive” in each case. In assay [3], the activity (max response) was -7.82%.

Turning to `CONC(=O)Nc1ccc(-c2sc3c(c2CN(C)Cc2ccccc2)c(=O)n(-c2ccccc2)c(=O)n3Cc2c(F)cccc2F)cc1`, the Potency in assay [1] and in assay [2] was 16.6 µM (active) each time. Moreover, the activity (max response) in assay [3] was -8.17%. Moreover, the Potency entry in assay [4] was “inactive”.

Take `CCCCNc1ncc2c(-c3ccc(CN4CCN(C)CC4)cc3)cn(C3CCC(O)CC3)c2n1` (configuration not stated): the Potency in assay [1] is 0.0105 µM (active); in assay [2], 11.6 nM (active) and 20.9 nM (active); in assay [3] it was 11200 nM (active); in assay [4], 6310 nM (active).
